According to PubChem BioAssay (NCATS):
“And” between values parts separate entries of the source, which are not always exact repeats. Equal values may be shown once. Inconclusive results are not listed. The source made the active and inactive calls. Unless noted, calls come from the whole dose curve; as a rule, active = well fitted curve in the direction sought with a large enough effect; inconclusive = small, poorly fitted or top-dose-only effect, or another doubt; inactive = no such curve, though single readings can be large; an effect the other way counts as inactive or inconclusive.

Key:
[1] = Cell Viability - N2a (AID 540); conditions: N2a mouse neuroblastoma cell viability; activity change, negative = cytotoxicity: at 92.2 µM (top of the series);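 note: plate controls were DMSO alone for no effect and tamoxifen control for full effect; nearly all actives have a fitted effect of over 45% in size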
Method in brief: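 Mouse neuroblastoma N2a cells (1500/well) were preincubated 5 hr at 37 °C, then exposed to compounds for 40 hr at 37 °C in complete medium. Viability was read as intracellular ATP by CellTiter-Glo luminescence; AC50 from Hill fits.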

[2] = molecular target: Cytochrome P450 3A4 (Homo sapiens) (UniProt P08684); test: qHTS Assay for Inhibitors and Substrates of Cytochrome P450 3A4 (AID 884); note: nearly all actives have a fitted effect of over 50% in size; note: potency is the fitted concentration of half-maximal effect
Chain of Cytochrome P450 3A4 (Homo sapiens) (P08684 whole entry, looked up): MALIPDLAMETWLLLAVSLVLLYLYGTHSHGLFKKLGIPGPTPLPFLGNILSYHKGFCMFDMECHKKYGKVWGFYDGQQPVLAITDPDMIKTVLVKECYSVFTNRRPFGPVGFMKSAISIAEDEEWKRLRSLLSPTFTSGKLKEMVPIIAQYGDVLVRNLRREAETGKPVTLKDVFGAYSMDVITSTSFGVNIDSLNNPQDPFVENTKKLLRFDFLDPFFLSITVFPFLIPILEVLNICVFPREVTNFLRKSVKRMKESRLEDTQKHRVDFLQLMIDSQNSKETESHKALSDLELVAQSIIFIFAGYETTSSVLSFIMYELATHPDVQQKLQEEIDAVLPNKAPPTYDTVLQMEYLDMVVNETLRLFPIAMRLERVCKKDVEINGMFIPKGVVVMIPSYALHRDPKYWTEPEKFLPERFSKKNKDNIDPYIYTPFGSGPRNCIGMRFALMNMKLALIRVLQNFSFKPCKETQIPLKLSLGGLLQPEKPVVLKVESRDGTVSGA
Method in brief: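 20 nM human CYP3A4 with 25 uM Luciferin-PPXE (at KM) in 200 mM KPO4, preincubated 10 min with compound; NADPH regeneration started a 60 min RT reaction. Luciferin detected by luminescence, normalized to 57 uM ketoconazole as full inhibition.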

[3] = molecular target: Glucocorticoid receptor (Homo sapiens) (UniProt P04150); test: qHTS assay for small molecule agonists of glucocorticoid receptor signaling (AID 588532; active = well fitted curve in the direction sought with a large enough effect in the signal ratio, with a control signal flat; the % refers to the signal ratio;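 note: 100% = dexamethasone at 0.1 µM and 0% = DMSO only wells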); conditions: HeLa MMTV-bla, beta-lactamase ratio, agonist, 18 h; stronger effect = higher value; percent of dexamethasone control, DMSO zero
Chain of Glucocorticoid receptor (Homo sapiens) (P04150 whole entry, looked up): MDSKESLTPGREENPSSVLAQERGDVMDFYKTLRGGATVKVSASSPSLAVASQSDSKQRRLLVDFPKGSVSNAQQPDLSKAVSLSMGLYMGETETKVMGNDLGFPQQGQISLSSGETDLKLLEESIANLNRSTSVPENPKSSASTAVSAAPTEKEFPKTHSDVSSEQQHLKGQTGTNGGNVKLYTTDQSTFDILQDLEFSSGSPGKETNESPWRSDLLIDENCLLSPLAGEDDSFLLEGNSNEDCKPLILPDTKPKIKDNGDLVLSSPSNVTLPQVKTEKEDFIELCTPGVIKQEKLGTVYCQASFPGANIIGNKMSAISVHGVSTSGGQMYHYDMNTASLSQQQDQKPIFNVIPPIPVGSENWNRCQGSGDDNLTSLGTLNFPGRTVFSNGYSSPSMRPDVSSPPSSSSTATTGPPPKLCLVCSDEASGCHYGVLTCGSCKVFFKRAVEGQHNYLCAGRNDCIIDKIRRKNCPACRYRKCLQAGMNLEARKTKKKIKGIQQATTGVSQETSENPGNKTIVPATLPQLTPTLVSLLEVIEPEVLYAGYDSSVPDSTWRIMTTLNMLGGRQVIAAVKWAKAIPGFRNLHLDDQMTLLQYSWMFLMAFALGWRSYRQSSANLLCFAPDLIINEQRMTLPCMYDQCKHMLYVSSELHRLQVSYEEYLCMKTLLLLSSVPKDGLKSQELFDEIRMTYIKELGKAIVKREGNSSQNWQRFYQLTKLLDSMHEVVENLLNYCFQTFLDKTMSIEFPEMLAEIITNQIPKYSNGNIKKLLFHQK
Method in brief: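 Stimulation of a glucocorticoid response element-driven beta-lactamase gene was measured in HeLa cells. Responses were scaled between DMSO basal and 0.1 uM dexamethasone, then fitted for half-maximal stimulation.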

[4] = molecular target: Glucocorticoid receptor (Homo sapiens) (UniProt P04150); test: qHTS assay for small molecule antagonists of glucocorticoid receptor signaling (AID 588533; active = well fitted inhibition curve with a large enough effect in the signal ratio, with a control signal flat, not every such curve was filed as active; the % refers to the signal ratio;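 note: cells stimulated with 2 nM dexamethasone as agonist; % is set by controls: 0 for no effect and ±100 for the full control effect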)
Method in brief: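 Antagonist-mode qHTS: compound titrations added to GRE-bla HeLa cells, then dexamethasone 2 nM final; 18 h, 37 C. CCF4 FRET fluorescence normalized to dexamethasone and DMSO; IC50 from Hill fit.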

[5] = molecular target: Peroxisome proliferator-activated receptor delta (Homo sapiens) (UniProt Q03181); test: qHTS assay for small molecule agonists of peroxisome proliferator-activated receptor delta signaling (AID 588534; calls by dose curve;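 note: 0% = DMSO basal wells and 100% = positive control agonist at 10 µM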)
Chain of Peroxisome proliferator-activated receptor delta (Homo sapiens) (Q03181 whole entry, looked up): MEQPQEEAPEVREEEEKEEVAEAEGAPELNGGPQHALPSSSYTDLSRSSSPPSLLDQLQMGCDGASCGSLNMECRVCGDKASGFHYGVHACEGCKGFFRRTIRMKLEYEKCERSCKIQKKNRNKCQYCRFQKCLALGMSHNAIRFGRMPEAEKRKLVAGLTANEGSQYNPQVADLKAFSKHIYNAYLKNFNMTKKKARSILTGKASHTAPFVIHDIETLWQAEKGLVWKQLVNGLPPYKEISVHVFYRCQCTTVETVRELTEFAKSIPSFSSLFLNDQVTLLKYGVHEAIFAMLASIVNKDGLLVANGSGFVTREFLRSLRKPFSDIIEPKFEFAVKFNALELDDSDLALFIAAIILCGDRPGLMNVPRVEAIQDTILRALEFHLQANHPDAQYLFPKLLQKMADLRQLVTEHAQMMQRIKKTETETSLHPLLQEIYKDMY
Method in brief: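 Cell-based beta-lactamase reporter assay run in agonist mode: cells seeded and incubated 5 hrs at 37 C, compounds added and incubated 18 hrs at 37 C. CCF4 dye fluorescence read after 2 hrs at RT; EC50 and efficacy from Hill fits.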

[6] = qHTS assay for small molecule antagonists of peroxisome proliferator-activated receptor delta signaling (AID 588535; active = well fitted inhibition curve with a large enough effect in the signal ratio, with a control signal flat, not every such curve was filed as active; the % refers to the signal ratio;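 for max response: cells co-treated with a PPAR-delta agonist as stimulator during compound exposure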); conditions: HEK293T PPARd-UAS-bla, beta-lactamase FRET ratio, 18 h; 460 nm channel
Method in brief: (§1)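 GeneBLAzer PPAR-delta-UAS-bla HEK293T cells in medium with 2% charcoal/dextran FBS were preincubated 5 hrs at 37 C, then given compounds, incubated 18 hrs at 37 C, and read by CCF4 beta-lactamase fluorescence; IC50 from Hill fits.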

[7] = molecular target: Peroxisome proliferator-activated receptor gamma (Homo sapiens) (UniProt P37231); test: qHTS assay for small molecule antagonists of peroxisome proliferator-activated receptor gamma signaling (AID 588537; active = well fitted inhibition curve with a large enough effect in the signal ratio, with a control signal flat, not every such curve was filed as active; the % refers to the signal ratio;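 note: reporter cells co-stimulated with 50 nM rosiglitazone agonist during compound treatment; % of control where 0% means no effect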)
Chain of Peroxisome proliferator-activated receptor gamma (Homo sapiens) (P37231 whole entry, looked up): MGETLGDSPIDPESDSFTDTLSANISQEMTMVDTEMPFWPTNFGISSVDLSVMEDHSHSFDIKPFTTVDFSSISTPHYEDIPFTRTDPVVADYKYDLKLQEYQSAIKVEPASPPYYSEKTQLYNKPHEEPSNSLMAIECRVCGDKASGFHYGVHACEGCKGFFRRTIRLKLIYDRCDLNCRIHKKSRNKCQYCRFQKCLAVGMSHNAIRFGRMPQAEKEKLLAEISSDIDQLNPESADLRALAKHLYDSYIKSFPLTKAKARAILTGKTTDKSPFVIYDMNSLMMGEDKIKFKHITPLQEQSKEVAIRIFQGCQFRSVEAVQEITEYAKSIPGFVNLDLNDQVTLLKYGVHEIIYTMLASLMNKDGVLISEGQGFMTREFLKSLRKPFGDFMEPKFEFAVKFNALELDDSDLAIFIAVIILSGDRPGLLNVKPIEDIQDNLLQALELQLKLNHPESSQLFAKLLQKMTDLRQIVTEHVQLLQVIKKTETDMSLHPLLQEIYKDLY
Method in brief: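 PPAR-gamma-UAS-bla HEK293 cells (3000/well, 1% charcoal/dextran-stripped FBS) were preincubated 6-6.5 h at 37 C, given titrated compounds, then stimulated with 50 nM rosiglitazone for 16 h. Beta-lactamase activity was read with CCF4 dye; IC50 came from Hill fits.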

[8] = molecular target: Vitamin D3 receptor (Homo sapiens) (UniProt P11473); test: qHTS assay for small molecule antagonists of vitamin D receptor signaling (AID 588541; calls by dose curve;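 note: receptor activated by calcitriol during compound treatment; % is set by controls: 0 for no effect and ±100 for the full control effect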)
Chain of Vitamin D3 receptor (Homo sapiens) (P11473 whole entry, looked up): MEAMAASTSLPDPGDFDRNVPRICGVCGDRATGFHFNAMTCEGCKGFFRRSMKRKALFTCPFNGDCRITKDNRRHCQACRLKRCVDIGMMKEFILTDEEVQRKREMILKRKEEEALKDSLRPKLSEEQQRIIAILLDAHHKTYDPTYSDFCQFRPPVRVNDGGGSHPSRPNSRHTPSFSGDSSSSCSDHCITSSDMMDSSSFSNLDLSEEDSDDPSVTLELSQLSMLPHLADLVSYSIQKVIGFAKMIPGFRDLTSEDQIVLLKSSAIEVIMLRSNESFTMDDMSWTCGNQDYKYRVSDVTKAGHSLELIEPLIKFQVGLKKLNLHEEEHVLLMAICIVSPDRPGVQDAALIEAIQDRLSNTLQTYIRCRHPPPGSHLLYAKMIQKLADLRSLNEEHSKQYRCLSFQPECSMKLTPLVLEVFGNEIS
Method in brief: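 VDR-UAS-bla HEK293T cells (2000/well, 2% charcoal-stripped FBS) were treated with titrated compounds plus 1-alpha,25-dihydroxyvitamin D3 (50 nM or 3 nM final) for 16 h at 37 C. CCF4 beta-lactamase fluorescence was read; Hill fits gave IC50.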

[9] = molecular target: Voltage-gated inwardly rectifying potassium channel KCNH2 (Homo sapiens) (UniProt Q12809); test: qHTS Assay for Small Molecule Inhibitors of the Human hERG Channel Activity (AID 588834);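 note: lower thallium flux fluorescence means stronger hERG block; nearly all actives have a fitted effect of over 50% in size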; note: potency is the fitted concentration of half-maximal effect
Chain of Voltage-gated inwardly rectifying potassium channel KCNH2 (Homo sapiens) (Q12809 whole entry, looked up): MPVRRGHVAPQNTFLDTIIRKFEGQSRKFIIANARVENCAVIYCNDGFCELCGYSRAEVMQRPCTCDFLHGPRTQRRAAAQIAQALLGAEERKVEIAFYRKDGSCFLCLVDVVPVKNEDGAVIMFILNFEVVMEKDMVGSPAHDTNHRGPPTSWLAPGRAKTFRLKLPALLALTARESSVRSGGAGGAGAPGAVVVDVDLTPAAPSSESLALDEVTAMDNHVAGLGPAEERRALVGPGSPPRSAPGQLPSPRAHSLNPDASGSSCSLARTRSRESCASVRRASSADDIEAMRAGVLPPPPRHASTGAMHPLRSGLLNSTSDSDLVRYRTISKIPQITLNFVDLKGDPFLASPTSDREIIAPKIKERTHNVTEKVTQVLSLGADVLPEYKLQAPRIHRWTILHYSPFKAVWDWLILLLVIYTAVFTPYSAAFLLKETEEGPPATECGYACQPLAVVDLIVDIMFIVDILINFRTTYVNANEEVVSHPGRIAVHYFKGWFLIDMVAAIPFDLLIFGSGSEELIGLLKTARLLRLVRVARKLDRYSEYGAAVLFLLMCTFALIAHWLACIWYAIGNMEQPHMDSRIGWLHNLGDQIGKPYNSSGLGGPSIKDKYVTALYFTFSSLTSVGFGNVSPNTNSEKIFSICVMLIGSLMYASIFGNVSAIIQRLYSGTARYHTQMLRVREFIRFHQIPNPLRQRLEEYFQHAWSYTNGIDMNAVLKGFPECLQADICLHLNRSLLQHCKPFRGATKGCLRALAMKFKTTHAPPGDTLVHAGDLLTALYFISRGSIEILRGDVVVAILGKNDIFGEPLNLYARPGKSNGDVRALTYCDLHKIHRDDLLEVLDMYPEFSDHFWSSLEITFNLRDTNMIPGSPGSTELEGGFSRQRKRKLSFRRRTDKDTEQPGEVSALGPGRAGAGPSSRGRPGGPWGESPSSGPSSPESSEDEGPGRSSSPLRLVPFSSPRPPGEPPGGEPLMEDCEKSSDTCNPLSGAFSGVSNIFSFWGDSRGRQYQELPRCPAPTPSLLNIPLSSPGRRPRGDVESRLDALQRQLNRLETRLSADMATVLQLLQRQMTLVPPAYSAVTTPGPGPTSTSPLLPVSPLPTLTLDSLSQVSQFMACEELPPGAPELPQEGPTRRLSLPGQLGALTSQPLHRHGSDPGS
Method in brief: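 Blockade is seen as reduced FluxOR thallium-flux fluorescence in U2OS cells expressing hERG from a BacMam construct, in Opti-MEM with 2% FCS. Concentration-response data fitted to the Hill equation for AC50.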

[10] = qHTS assay for small molecule agonists of the antioxidant response element (ARE) signaling pathway (AID 651741; active = well fitted activation curve with a large enough effect in the signal ratio; the % refers to the signal ratio; note: % of control where 0% means no effect)
Method in brief: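 ARE-bla HepG2 cells (beta-lactamase reporter under ARE control) were plated at 2,000 cells/well, preincubated 5 h at 37 C/5% CO2, then treated with DMSO-dissolved compounds for 16 h at 37 C; LiveBLAzer B/G FRET substrate added, fluorescence read after 2 h at room temperature.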

[11] = qHTS assay for small molecule disruptors of the mitochondrial membrane potential - 1 hr assay (AID 651754; calls by dose curve; note: % is set by controls: 0 for no effect and ±100 for the full control effect; nearly all actives have a fitted effect of over 35% in size)
Method in brief: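 HepG2 cells, attached overnight at 37C, were exposed to compound or DMSO vehicle for 1 hr at 37C, 5% CO2, then stained with Mito-MPS dye for 30 min. Red aggregate versus green monomer fluorescence reports membrane potential.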

[12] = qHTS assay for environmental chemicals that activate the Aryl hydrocarbon Receptor (AhR) signaling pathway (AID 651777); conditions: 1A2-DRE human hepatoma cells, luciferase, 24 h; activation: stronger effect = higher value; note: % of control where 0% means no effect; nearly all actives have a fitted effect of over 15% in size
Method in brief: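 Following a 24 hr incubation with test chemicals at 37 C and 5% CO2, 1A2-DRE human hepatoma cells received One-Glo reagent; after 30 min at room temperature, luciferase output reflected CYP1A2 induction via AhR.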

[13] = molecular target: Nuclear receptor ROR-gamma (Homo sapiens) (UniProt P51449); test: qHTS assay for small molecule antagonists of the retinoid-related orphan receptor gamma (ROR-gamma) signaling pathway (AID 651802); note: % is set by controls: 0 for no effect and ±100 for the full control effect; nearly all actives have a fitted effect of over 60% in size
Chain of Nuclear receptor ROR-gamma (Homo sapiens) (P51449 whole entry, looked up): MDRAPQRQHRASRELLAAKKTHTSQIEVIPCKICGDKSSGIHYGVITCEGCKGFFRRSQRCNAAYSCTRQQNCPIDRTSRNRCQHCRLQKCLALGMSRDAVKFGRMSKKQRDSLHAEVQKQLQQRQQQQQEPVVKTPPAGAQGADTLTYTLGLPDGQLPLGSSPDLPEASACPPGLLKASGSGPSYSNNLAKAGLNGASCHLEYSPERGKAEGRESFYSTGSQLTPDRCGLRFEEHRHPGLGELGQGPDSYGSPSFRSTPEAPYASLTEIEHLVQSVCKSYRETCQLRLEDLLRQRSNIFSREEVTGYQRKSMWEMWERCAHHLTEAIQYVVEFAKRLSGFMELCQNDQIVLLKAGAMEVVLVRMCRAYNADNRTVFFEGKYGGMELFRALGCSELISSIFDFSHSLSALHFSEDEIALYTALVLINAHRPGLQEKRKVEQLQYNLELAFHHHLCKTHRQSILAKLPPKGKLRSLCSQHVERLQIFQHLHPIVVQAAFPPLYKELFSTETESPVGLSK
Method in brief: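 CHO cells carrying TET-inducible ROR-gamma and an ROR response element–luciferase reporter were exposed to compound, then induced with doxycycline. After 16hr at 37C, luminescence was read; lower signal indicates antagonism.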

[14] = qHTS assay for small molecule antagonists of the retinoid-related orphan receptor gamma (ROR-gamma) signaling pathway - cell viability counter screen (AID 720652; active = well fitted curve in the direction sought with a large enough effect in the repeat runs; an effect the other way counts as inactive or inconclusive;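 note: compound exposure lasted 16 hr before ATP read; % is set by controls: 0 for no effect and ±100 for the full control effect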)
Method in brief: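 Counter screen in CHO cells carrying TET-inducible ROR-gamma and an ROR response element-luciferase reporter; cells plated 5 hr, compound pinned, doxycycline added, then 16 hr at 37 C. Viability read as intracellular ATP by CellTiter-Glo luminescence.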

[15] = Cellular Toxicity (caspase-3) BJ (AID 658);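 note: 0% = DMSO basal and 100% = 10 µM staurosporine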
Method in brief: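 Luminescent aminoluciferin-substrate cleavage reports caspase 3/7 activity in normal human BJ fibroblasts after 16 hr compound exposure at 37 °C. Normalized to DMSO (basal) and 10 uM staurosporine (100%); AC50 from Hill fit of concentration-response.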

[16] = molecular target: Peroxisome proliferator-activated receptor delta (Homo sapiens) (UniProt Q03181); test: qHTS assay for small molecule antagonists of peroxisome proliferator-activated receptor delta signaling (AID 588535);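 for max response: cells co-treated with a PPAR-delta agonist as stimulator during compound exposure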
Method in brief: as §1

[17] = qHTS assay for small molecule activators of the p53 signaling pathway (AID 651743; active = well fitted activation curve with a large enough effect in the signal ratio, not every such curve was filed as active; the % refers to the signal ratio; note: % of control where 0% means no effect); conditions: HCT-116 p53RE-bla, beta-lactamase FRET ratio, 16 h; activation: stronger effect = higher value
Method in brief: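 p53RE-bla HCT-116 cells with a stably integrated beta-lactamase reporter under p53 response elements were plated, rested 5 hours at 37 C/5% CO2, then exposed to compounds in DMSO for 16 hours at 37 C. LiveBLAzer B/G FRET substrate was read after 2 hours at room temperature.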

[18] = molecular target: Estrogen receptor (Homo sapiens) (UniProt P03372); test: qHTS assay for small molecule antagonists of estrogen receptor alpha signaling (AID 588513; active = well fitted curve in the direction sought with a large enough effect in the signal ratio, with a control signal flat, not every such curve was filed as active; the % refers to the signal ratio; note: % is set by controls: 0 for no effect and ±100 for the full control effect)
Chain of Estrogen receptor (Homo sapiens) (P03372 whole entry, looked up): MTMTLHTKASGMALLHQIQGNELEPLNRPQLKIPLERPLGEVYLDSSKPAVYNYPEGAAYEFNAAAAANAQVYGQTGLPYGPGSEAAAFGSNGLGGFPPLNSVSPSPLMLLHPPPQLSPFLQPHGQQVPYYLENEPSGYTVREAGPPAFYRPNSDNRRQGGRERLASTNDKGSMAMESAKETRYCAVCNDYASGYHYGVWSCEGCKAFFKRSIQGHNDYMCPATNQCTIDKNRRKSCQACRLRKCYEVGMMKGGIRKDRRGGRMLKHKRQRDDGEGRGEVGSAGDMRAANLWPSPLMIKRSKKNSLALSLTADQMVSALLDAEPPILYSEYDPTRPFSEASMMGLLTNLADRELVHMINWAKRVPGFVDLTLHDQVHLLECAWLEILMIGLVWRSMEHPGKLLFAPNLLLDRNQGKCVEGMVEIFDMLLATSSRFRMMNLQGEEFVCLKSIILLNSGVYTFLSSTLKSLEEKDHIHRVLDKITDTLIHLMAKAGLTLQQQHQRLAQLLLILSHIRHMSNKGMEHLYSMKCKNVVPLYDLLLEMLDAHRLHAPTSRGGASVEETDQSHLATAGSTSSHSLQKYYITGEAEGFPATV
Method in brief: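 Antagonist-mode qHTS in ER-alpha-UAS-bla HEK 293 cells: compound titration, 0.5nM estradiol for 18 h, CCF4 fluorescence, Hill-derived IC50.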

[19] = molecular target: Estrogen receptor (Homo sapiens) (UniProt P03372); test: qHTS assay for small molecule agonists of estrogen receptor alpha signaling (AID 588514; calls by dose curve; note: nearly all actives have a fitted effect of over 70% in size; note: potency is the fitted concentration of half-maximal effect;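 for activation: 0% = vehicle only and 100% = reference agonist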)
Method in brief: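 ER-alpha-UAS-bla GripTite HEK 293 cells in medium with 2% charcoal/dextran-treated FBS were treated with compound titrations at 37 C for 18 hrs; beta-lactamase reporter read by CCF4 fluorescence after 2 hrs at RT.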

[20] = qHTS assay for small molecule activators of the nuclear factor-kappa B (NF-kB) signaling pathway (AID 651749; active = well fitted activation curve with a large enough effect in the signal ratio; the % refers to the signal ratio; note: % of control where 0% means no effect); conditions: NF-kB-bla ME-180 cells, beta-lactamase FRET ratio, 16 h; stronger effect = higher value
Method in brief: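 ME-180 cells stably carrying a beta-lactamase reporter under an NF-kB response element were exposed to compound or DMSO vehicle for 16 hr at 37C, 5% CO2. Pathway activation was read by FRET, since reporter expression disrupts FRET.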

CCNCC
21.4%: max response [6]
inactive: Potency [1] | Potency [2] | activation [3] 0.672% | outcome [4] | outcome [5] | Potency [7] | outcome [8] | Potency [9] | Potency [10] | Potency [11] | activation [12] -0.962% | Potency [13] | Potency [14]

c1ccc(C2CO2)cc1 (stereo unspecified)
-22%: max response [6]
inactive: Potency [1] | outcome [15] | Potency [2] | activation [3] 9.49% | outcome [4] | outcome [16] | Potency [7] | Potency [9] | Potency [10] | activation [17] -1.82% | activation [12] 0.299% | Potency [13] | Potency [14]

Cc1ccc(N)cc1C
inactive: Potency [1] | outcome [15] | Potency [18] | Potency [19] | outcome [5] | outcome [8] | Potency [9] | activation [20] 0.0731% | activation [12] 3.36% | Potency [13] | Potency [14]
3.44%: max response [6]

Cc1coc2c1CCC(C)C2 (stereo unspecified)
-2.44%: max response [6]
inactive: Potency [1] | Potency [2] | Potency [18] | Potency [19] | activation [3] 1.47% | outcome [4] | outcome [5] | outcome [16] | outcome [8] | Potency [9] | activation [20] -0.0074% | Potency [11] | activation [12] 1.75% | Potency [13]

Cc1cccc(C)c1N
inactive: Potency [1] | outcome [15] | Potency [2] | Potency [18] | Potency [19] | activation [3] 0.219% | Potency [10] | activation [20] -1.09% | Potency [11] | activation [12] 1.32% | Potency [13]
17.3%: max response [6]

C=C(Cl)CCl
inactive: Potency [1] | outcome [15] | Potency [2] | Potency [18] | Potency [19] | activation [3] -2.96% | outcome [4] | outcome [16] | outcome [8] | Potency [9] | Potency [10] | activation [17] -0.495% | activation [20] 0.174% | Potency [11] | Potency [13]
15.9%: max response [6]

CC(C)OC(=O)Cc1ccccc1
inactive: Potency [1] | outcome [15] | Potency [2] | Potency [18] | Potency [19] | activation [3] 0.809% | outcome [4] | outcome [8] | Potency [9] | Potency [10] | Potency [11] | Potency [14]

CC(Cl)(Cl)Cl
-34.9% and 9.34%: max response [6]
inactive: Potency [1] | outcome [15] | Potency [2] | Potency [7] | outcome [8] | Potency [10] | activation [17] -0.56% and -3.67% | activation [20] -0.312% and 0.328% | activation [12] -0.393% and 0.414% | Potency [13] | Potency [14]

CC(C)Br
inactive: Potency [1] | Potency [2] | Potency [18] | Potency [19] | outcome [4] | Potency [7] | outcome [8] | Potency [10] | activation [17] -2.41% | Potency [13] | Potency [14]

Cc1ccc2c(C)cccc2c1
16.7%: max response [6]
inactive: outcome [15] | Potency [2] | Potency [18] | Potency [19] | activation [3] -2.73% | outcome [4] | outcome [5] | Potency [7] | outcome [8] | Potency [9] | Potency [10] | activation [17] -0.174% | Potency [13]

COc1c(C(C)(C)C)cc([N+](=O)[O-])c(C)c1[N+](=O)[O-]
inactive: Potency [1] | outcome [15] | Potency [2] | Potency [18] | activation [3] -4.08% | outcome [4] | Potency [7] | outcome [8] | Potency [10] | activation [20] -0.667% | Potency [11] | activation [12] 0.103% | Potency [13] | Potency [14]
active: Potency [19] 7.08 µM | Potency [9] 31.6 µM

Nc1ccc(-c2ccccc2)cc1
active: Potency [2] 12.6 µM
inactive: Potency [1] | outcome [15] | Potency [18] | Potency [19] | outcome [5] | outcome [8] | Potency [9] | activation [17] -1.6% | activation [20] -0.257% | activation [12] 12.6% | Potency [13]

CCCN(CCC)c1c([N+](=O)[O-])cc(C(F)(F)F)cc1[N+](=O)[O-]
inactive: Potency [1] | outcome [15] | Potency [18] | Potency [19] | outcome [5] | Potency [7] | outcome [8] | activation [20] -3.66% and -3.44% | Potency [11] | activation [12] 0.344% and 0.563% | Potency [13] | Potency [14]
0.867%: max response [6]

Clc1ccc(C(Cl)(Cl)Cl)c(Cl)c1
5.85%: max response [6]
inactive: Potency [1] | outcome [15] | outcome [5] | outcome [16] | Potency [7] | outcome [8] | Potency [10] | activation [17] -0.0334% | activation [20] -0.477% | Potency [11] | Potency [13]

O=[N+]([O-])c1cccc(O)c1
inactive: outcome [5] | outcome [8] | Potency [9] | activation [17] -2.9% | activation [20] -0.57% | Potency [13] | Potency [14]

[O-][Cl+2]([O-])O
inactive: Potency [1] | outcome [15] | Potency [2] | Potency [18] | Potency [19] | Potency [9] | Potency [10] | activation [17] 0.222% | activation [20] -0.919% | Potency [11] | activation [12] 0.0972% | Potency [14]

FC(Cl)(Cl)Cl
inactive: Potency [1] | outcome [15] | activation [3] 0.534% | outcome [4] | Potency [7] | Potency [9] | Potency [10] | activation [17] -3.53% | Potency [11] | activation [12] -1.34% | Potency [13] | Potency [14]
